{
  "source": "PubChem BioAssay AID430",
  "about": "(Sanford-Burnham Center for Chemical Genomics, 2006)",
  "note": "Hit rate of the full screen: of about 63,000 compounds, about 1,100 (1.7%) were called active. This is one part of a sample in which actives are shown more often than they occur. Rule as the data show it: active = cytotoxicity above about 50%; inactive = the rest. Results with a measured potency or affinity are listed apart.",
  "data": [
    {"assay": "cytotoxicity in HPDE-C7 cells, cell-based, fluorescence, HTS (AID 430);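 also: cells exposed to compound for 48 hours before viability readout; 0% = vehicle and 100% = reference cytotoxic drug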", "details": "HPDE-C7 pancreatic duct cells viability, at 10 µM, stronger effect = higher value", "values": [
      {"smiles": "CCOCCCNS(=O)(=O)c1ccc2c(c1)CCN2C(=O)CC", "cytotoxicity": "-23.1% (inactive)"},
      {"smiles": "CSc1nc(N)nc(SCC(=O)C23CC4CC(CC(C4)C2)C3)c1C#N", "cytotoxicity": "74% (active)"},
      {"smiles": "O=C(Nc1ccc2c(c1)OCO2)Oc1ccccc1", "cytotoxicity": "-9.1% (inactive)"},
      {"smiles": "O=S(=O)(c1ccc(Br)cc1)N1CCn2c(nc3ccccc32)C1", "cytotoxicity": "1.5% (inactive)"},
      {"smiles": "COc1ccc(-c2[nH]c(-c3cccc(OC)c3)nc2SCC(=O)NCc2ccco2)cc1", "cytotoxicity": "51.3% (active)"},
      {"smiles": "Cc1cccc(-c2nc(CS(=O)CC(=O)NC3CCCC3)c(C)o2)c1", "note": "(configuration not stated)", "cytotoxicity": "10.3% (inactive)"},
      {"smiles": "COc1cccc(OCC(O)CN2CCC(C)CC2)c1", "note": "(configuration not stated)", "cytotoxicity": "0.1% (inactive)"},
      {"smiles": "O=C(Cn1nnc(-c2ccc(N3CCOCC3)cc2)n1)OC1CCCCC1", "cytotoxicity": "-25.2% (inactive)"},
      {"smiles": "OC(COc1c(Cl)cc(Cl)cc1Cl)CN1CCCCC1", "note": "(configuration not stated)", "cytotoxicity": "7.4% (inactive)"},
      {"smiles": "CCCCCSc1nc(N2CCOCC2)c2c(c1C#N)CC(C)(C)OC2", "cytotoxicity": "1.7% (inactive)"},
      {"smiles": "COc1ccc(O)c(-c2[nH]ncc2C(=O)c2ccccc2C)c1", "cytotoxicity": "-8.4% (inactive)"},
      {"smiles": "Cc1ccc(S(=O)(=O)N(CC(=O)O)Cc2ccccc2)cc1", "cytotoxicity": "-7.6% (inactive)"},
      {"smiles": "CCOC(=O)c1c(C)[nH]c(C(=O)OC/C(O)=C(\\C#N)c2nc3ccccc3[nH]2)c1C", "cytotoxicity": "89.8% (active)"},
      {"smiles": "COc1ccccc1-c1nn2c(-c3ccccc3Cl)nnc2s1", "cytotoxicity": "-14.1% (inactive)"},
      {"smiles": "O=C(CN1CCN(c2ccccc2)CC1)Nc1nnc(-c2ccccc2)s1", "cytotoxicity": "7.8% (inactive)"},
      {"smiles": "c1ccc(CCn2nnnc2C(c2cccs2)N2CCOCC2)cc1", "note": "(configuration not stated)", "cytotoxicity": "3.6% (inactive)"},
      {"smiles": "COc1ccccc1-c1cc(C(=O)Nc2ccc(F)cc2F)no1", "cytotoxicity": "-11.9% (inactive)"},
      {"smiles": "COc1ccc(NC(=O)C(Cc2ccccc2)NC(=O)c2ccco2)cc1OC", "note": "(configuration not stated)", "cytotoxicity": "-0.4% (inactive)"},
      {"smiles": "Cc1ccnc(SCC(=O)O)n1", "cytotoxicity": "-31.8% (inactive)"},
      {"smiles": "COc1cccc(NC(=O)CSC2=C(C#N)C(c3ccco3)C3=C(CCCC3=O)N2)c1", "note": "(configuration not stated)", "cytotoxicity": "22.1% (inactive)"},
      {"smiles": "CC1(C)Cc2c(sc3nc(SCC(=O)NCc4ccco4)n(-c4ccccc4)c(=O)c23)CS1", "cytotoxicity": "3.1% (inactive)"},
      {"smiles": "O=C(NCCc1ccccc1)C1CCCN(S(=O)(=O)c2cccc3nsnc23)C1", "note": "(configuration not stated)", "cytotoxicity": "-0.3% (inactive)"},
      {"smiles": "CC(C)C(c1nnnn1Cc1ccc2c(c1)OCO2)N1CCN(c2ccccc2)CC1", "note": "(configuration not stated)", "cytotoxicity": "-9.2% (inactive)"},
      {"smiles": "COc1cccc(-c2nc(=S)c3c(n2Cc2ccco2)CCCC3)c1", "cytotoxicity": "-22.8% (inactive)"},
      {"smiles": "COc1cccc(NC(=O)CNC(=O)c2ccc(F)cc2)c1", "cytotoxicity": "-1% (inactive)"},
      {"smiles": "COc1ccc(S(=O)(=O)N(C)CC(=O)O)c2ccccc12", "cytotoxicity": "1.2% (inactive)"},
      {"smiles": "COc1ccc(-c2nc(SCC(=O)NCc3ccco3)c(-c3ccccc3)[nH]2)cc1OC", "cytotoxicity": "-5.2% (inactive)"},
      {"smiles": "O=C(Nc1ccc2c(c1)oc1ccccc12)c1ccc(Br)o1", "cytotoxicity": "3.1% (inactive)"},
      {"smiles": "CCc1[nH]nc2c1C(c1ccc(Br)s1)C(C#N)=C(N)O2", "note": "(configuration not stated)", "cytotoxicity": "-2.9% (inactive)"},
      {"smiles": "O=C(Nc1cc(=O)c2ccccc2o1)N1CCCCC1", "cytotoxicity": "-24.9% (inactive)"},
      {"smiles": "O=C(CSc1n[nH]c(=O)[nH]c1=O)c1ccccc1", "cytotoxicity": "5% (inactive)"},
      {"smiles": "c1ccc(-n2ncc3c(NCc4ccco4)ncnc32)cc1", "cytotoxicity": "1.4% (inactive)"},
      {"smiles": "Cc1ccc2[nH]c3c(c2c1)CN(C(=O)CN1CCN(c2ccccc2)CC1)CC3", "cytotoxicity": "26.1% (inactive)"},
      {"smiles": "COc1ccc(N(CC(=O)NC2CCCC2)C(=O)Cn2nnc(-c3ccc(C)cc3)n2)cc1OC", "cytotoxicity": "-4.2% (inactive)"},
      {"smiles": "COc1cc(C2C(C#N)=C(N)Oc3cc(N)ccc32)cc(OC)c1OC", "note": "(configuration not stated)", "cytotoxicity": "58.5% (active)"},
      {"smiles": "COc1ccc(CNC(=O)c2cc(-c3ccccc3OC)on2)cc1", "cytotoxicity": "-1.1% (inactive)"},
      {"smiles": "O=C(NC1CCCc2ccccc21)C1CCCO1", "note": "(configuration not stated)", "cytotoxicity": "2% (inactive)"},
      {"smiles": "COc1ccc(C2=Nn3c(nnc3-c3ccccn3)SC2)cc1OC", "cytotoxicity": "-0.7% (inactive)"},
      {"smiles": "Cc1ccccc1S(=O)(=O)Cc1ccc(C(=O)N2CCN(c3cccc(C)c3C)CC2)o1", "cytotoxicity": "87.9% (active)"},
      {"smiles": "Oc1c(-c2cc(-c3ccco3)[nH]n2)ccc2ccccc12", "cytotoxicity": "1.8% (inactive)"},
      {"smiles": "O=C(NCc1ccccn1)c1coc(=O)c(Br)c1", "cytotoxicity": "52.2% (active)"},
      {"smiles": "Cc1cc(C(C)(C)C)oc1C(=O)N1CCN(C(=O)c2oc(C(C)(C)C)cc2C)CC1", "cytotoxicity": "4% (inactive)"},
      {"smiles": "Cc1cc(C(=O)Nc2sc3c(c2C#N)CCCC3)no1", "cytotoxicity": "-1.6% (inactive)"},
      {"smiles": "CCOc1ccccc1NC(=O)CN(c1ccc(C)cc1)S(=O)(=O)c1c(C)noc1C", "cytotoxicity": "-19.7% (inactive)"},
      {"smiles": "Cc1nnc2sc(-c3cc4ccccc4o3)nn12", "cytotoxicity": "5.6% (inactive)"},
      {"smiles": "COC(=O)c1ccccc1Nc1ccccc1", "cytotoxicity": "-2.7% (inactive)"},
      {"smiles": "COc1cc(NC(=O)c2c(F)c(F)c(F)c(F)c2F)c(OC)cc1Cl", "cytotoxicity": "55.4% (active)"},
      {"smiles": "FC(F)(F)c1cc(-c2ccco2)nc(NCc2ccccc2)n1", "cytotoxicity": "9.1% (inactive)"},
      {"smiles": "Cc1ccc(C)c(N2CCN(C(=O)c3ccc(CS(=O)(=O)c4ccccc4C)o3)CC2)c1", "cytotoxicity": "55.6% (active)"},
      {"smiles": "COc1ccc(S(=O)(=O)n2cnc3cc(C)c(C)cc32)cc1C", "cytotoxicity": "20.4% (inactive)"},
      {"smiles": "CCCSc1nc2c(cnn2-c2ccccc2)c(=O)[nH]1", "cytotoxicity": "-0.6% (inactive)"},
      {"smiles": "Cc1[nH]c2ccccc2c1C(=O)CN1CCCCC1CCO", "note": "(configuration not stated)", "cytotoxicity": "-11.2% (inactive)"},
      {"smiles": "Cc1cc(C(=O)CN2C(=O)c3ccccc3C2=O)c(C)n1C1CC1", "cytotoxicity": "6.6% (inactive)"},
      {"smiles": "CC(C)Sc1nc(NCc2ccco2)c2c3c(sc2n1)COC(C)(C)C3", "cytotoxicity": "83.4% (active)"},
      {"smiles": "Cc1cccc(Nc2nc(N)nc(CN3CCN(c4ccccc4)CC3)n2)c1", "cytotoxicity": "-13.2% (inactive)"},
      {"smiles": "O=C(NCC(=O)N(c1ccc(F)cc1)C(C(=O)NCC1CCCO1)c1ccccc1)c1ccco1", "note": "(configuration not stated)", "cytotoxicity": "-7.1% (inactive)"},
      {"smiles": "O=C(CSc1ncnc2c1oc1ccccc12)Nc1cccc(C(F)(F)F)c1", "cytotoxicity": "2.9% (inactive)"},
      {"smiles": "O=C(Cn1cc2c(n1)CCCC2)NC1CCCCCC1", "cytotoxicity": "-9.2% (inactive)"},
      {"smiles": "CNC(=O)c1ccc(N(Cc2ccccc2)S(C)(=O)=O)cc1", "cytotoxicity": "2.3% (inactive)"},
      {"smiles": "Cc1cc(C)c2ccc(N)nc2c1O", "cytotoxicity": "111% (active)"},
      {"smiles": "CCCCOc1ccc(C(=O)NC)cc1", "cytotoxicity": "-5.6% (inactive)"},
      {"smiles": "CN(C)c1ccc(-c2nn3c(-c4ccc(Cl)cc4Cl)nnc3s2)cc1", "cytotoxicity": "60.2% (active)"},
      {"smiles": "CCCCCOC(=O)c1[nH]c2c(c1C)C(=O)CC(c1ccco1)C2", "note": "(configuration not stated)", "cytotoxicity": "68.9% (active)"},
      {"smiles": "Cc1ccc2c(c1)c1c3n2CCN(C(=O)C2CC2)C3CCC1", "note": "(configuration not stated)", "cytotoxicity": "-6.9% (inactive)"},
      {"smiles": "O=C1CC(c2cccs2)c2cc3c(cc2N1)OCCO3", "note": "(configuration not stated)", "cytotoxicity": "5.6% (inactive)"},
      {"smiles": "C1CCN(c2nc(N3CCCCC3)nc(N3CCNCC3)n2)CC1", "cytotoxicity": "2.9% (inactive)"},
      {"smiles": "CN1/C(=C\\C(=O)C(F)F)C(C)(C)c2ccccc21", "cytotoxicity": "-24.8% (inactive)"},
      {"smiles": "O=C1OCCC1N1C(=O)c2ccccc2S1(=O)=O", "note": "(configuration not stated)", "cytotoxicity": "-4.1% (inactive)"},
      {"smiles": "Cc1onc(-c2ccccc2)c1C(=O)Nc1ccccc1N1CCOCC1", "cytotoxicity": "4.9% (inactive)"},
      {"smiles": "O=c1c2ccccc2c(/C=N/c2ncn[nH]2)c(O)n1Cc1ccccc1", "cytotoxicity": "5.2% (inactive)"},
      {"smiles": "OC(COCC1COc2ccccc2O1)CN1CCN(c2ccccn2)CC1", "note": "(configuration not stated)", "cytotoxicity": "6.2% (inactive)"},
      {"smiles": "COc1cccc(C2=CC(c3cc(OC)ccc3OC)n3nnnc3N2)c1", "note": "(configuration not stated)", "cytotoxicity": "70.3% (active)"},
      {"smiles": "Cc1cc(Cl)ccc1OCC(=O)N1CC(C)CC(C)C1", "note": "(configuration not stated)", "cytotoxicity": "-10.4% (inactive)"},
      {"smiles": "O=C(CN(C1CC1)S(=O)(=O)c1ccc(S(=O)(=O)N2CCCCCC2)cc1)Nc1ccccc1", "cytotoxicity": "7.4% (inactive)"},
      {"smiles": "Cc1ccc2ncccc2c1NS(=O)(=O)c1ccccc1", "cytotoxicity": "-17.3% (inactive)"},
      {"smiles": "CCOc1ccc(N(CC(=O)NC(C)(C)C)S(=O)(=O)c2c(C)noc2C)cc1", "cytotoxicity": "-7.4% (inactive)"},
      {"smiles": "CN(Cc1cccs1)C(=O)COc1ccc(-c2nnco2)cc1", "cytotoxicity": "-5.5% (inactive)"},
      {"smiles": "CC1CN(c2nc3ccccc3nc2C(C#N)C(=O)NC2CCCCC2)CC(C)O1", "note": "(configuration not stated)", "cytotoxicity": "-15.5% (inactive)"},
      {"smiles": "O=C(Nc1ccc(-c2noc(-c3cccs3)n2)cc1)c1cccnc1", "cytotoxicity": "53.2% (active)"},
      {"smiles": "C=CCn1c(SCn2nnc3ccccc3c2=O)nnc1-c1ccc(F)cc1", "cytotoxicity": "-0.2% (inactive)"},
      {"smiles": "CCOC(=O)Cn1nc(C)c(-c2ccccc2)c1N", "cytotoxicity": "-9.4% (inactive)"},
      {"smiles": "CC(=O)N(Cc1cc(=O)[nH]c2ccccc12)c1cccc(C)c1", "cytotoxicity": "12% (inactive)"},
      {"smiles": "CC1(N2CCOCC2)CC2(O)C(=[N+]1[O-])CCc1c2no[n+]1[O-]", "note": "(configuration not stated)", "cytotoxicity": "60.2% (active)"},
      {"smiles": "COc1cc2nc(SCC(=O)NCc3ccco3)n(Cc3ccc(Cl)cc3)c(=O)c2cc1OC", "cytotoxicity": "50.9% (active)"},
      {"smiles": "Oc1ccc(-c2nc(-c3ccc(O)c(O)c3)cs2)cc1", "cytotoxicity": "73.5% (active)"},
      {"smiles": "CCOC(=O)C1=C(C)N=C2SC(C)C(=O)N2C1/C=C/c1ccccc1OC", "note": "(configuration not stated)", "cytotoxicity": "-8.3% (inactive)"},
      {"smiles": "COc1ccc(C(=O)C(c2ccccc2)N2CCOCC2)cc1", "note": "(configuration not stated)", "cytotoxicity": "-4.6% (inactive)"},
      {"smiles": "Cc1ccc2cc3c(nc2c1)N(Cc1ccco1)CC3", "cytotoxicity": "-15.5% (inactive)"},
      {"smiles": "CC(=O)c1cccc(S(=O)(=O)N(CCCO)Cc2cc3ccc(C)cc3[nH]c2=O)c1", "cytotoxicity": "-3.7% (inactive)"},
      {"smiles": "CCc1cccc(NC(=O)Cn2cccc2)c1", "cytotoxicity": "2.1% (inactive)"},
      {"smiles": "c1cncc(Nc2nc(-c3ccncc3)cs2)c1", "cytotoxicity": "-3.1% (inactive)"},
      {"smiles": "CN(C)S(=O)(=O)c1ccc(-c2ccccc2)cc1", "cytotoxicity": "-2.3% (inactive)"}
    ]}
  ]
}
